Assay outcomes deposited in PubChem by Broad Institute.
Compounds with a hit are over-represented: about 2.2% of the library has one in this group of screens.
mut p53 react: restores mutant p53 pathway signaling in SW480 cells; activation, % at 9.98 µM; 28,000 tested, 1.5% active; SW480 PUMA-promoter luciferase, p53 mutant reactivation; in the data active means activation above about 52%; inconclusive means no clear call, values can overlap the other calls
ID4 SMM: binders of human ID4 protein; 31,000 tested, 1.2% active; small molecule microarray, Flag-ID4 binding, fluorescence F/B; calls only; call rule not given here;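 further: a binder raises fluorescence above local background on the spot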
Target sequence (P47928 whole entry, looked up): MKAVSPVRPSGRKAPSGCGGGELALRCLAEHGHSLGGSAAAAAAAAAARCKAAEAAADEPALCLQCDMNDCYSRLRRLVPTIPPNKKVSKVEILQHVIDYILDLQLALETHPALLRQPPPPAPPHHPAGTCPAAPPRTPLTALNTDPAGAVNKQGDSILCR
Of the large screens only hits and unclear results are named; the others gave an inactive call.

C[C@@H]1CN([C@H](C)CO)C(=O)CCCn2nncc2CO[C@@H]1CN(C)Cc1ccc(Oc2ccccc2)cc1	ID4 SMM active
CN1CCN(C(=O)c2nc3ccc(Cl)cc3[nH]2)CC1	mut p53 react 57
Cc1c(Cl)cccc1NC(=O)CCC(=O)O	none
C=CCNC(=O)[C@@H]1[C@H]2C(=O)O[C@H](c3ccccc3)[C@H](c3ccccc3)N2[C@H](c2ccc(OCCO)cc2)[C@@]12C(=O)N(C(=O)OCCOC)c1ccc(C#CCC(C(=O)OC)C(=O)OC)cc12	none (no result: mut p53 react)
Cc1ccc(S(=O)(=O)N2CCCC(C(=O)Nc3ccc4c(c3)OCCO4)C2)cc1 (stereo not given)	none
Cn1cnnc1SCC(=O)c1ccc2c(c1)OCCO2	none
C[C@H]1CN([C@@H](C)CO)C(=O)c2cccc(N(C)C)c2O[C@@H]1CN(C)S(=O)(=O)c1ccc(Cl)cc1	ID4 SMM active
C[C@@H]1CN([C@@H](C)CO)C(=O)c2cccc(N(C)C)c2O[C@H]1CN(C)S(=O)(=O)c1ccc(Cl)cc1	none
Cc1ccc2cc(S(=O)(=O)NCCC(=O)O)ccc2c1	ID4 SMM active
C[C@@H]1CN([C@@H](C)CO)C(=O)CCCn2nncc2CO[C@H]1CN(C)C(=O)Nc1ccccc1F	ID4 SMM active
COC(=O)CSc1nc(-c2cccc(C)c2)nc2c1CCCC2	none
COc1cccc(OCCCCSc2ncccn2)c1	none
COc1cccc(NC(=O)CSc2nnc(-c3ccco3)n2-c2ccccc2)c1	none
COCCNC(=O)c1ccccc1-c1nc(-c2ccc(Cl)cc2)no1	mut p53 react 59.2
Cc1cc(C2(O)CSc3nc4cc(C(F)(F)F)ccc4n32)ccc1Cl (stereo not given)	none
COc1ccc(OCc2nnc3n2N=C(c2ccc(OC)c(OC)c2)C(c2ccccc2)S3)cc1 (stereo not given)	none
Cc1ccc(NC(=O)c2ccc(OC(=O)CCN3C(=O)c4ccccc4C3=O)cc2)cc1	mut p53 react 102
c1cc(-c2cnn3cc(-c4ccc(OCCN5CCCCC5)cc4)cnc23)ccn1	ID4 SMM active
COCCOC(=O)N1C(=O)[C@@]2(c3cc(C#CCC(C(=O)OC)C(=O)OC)ccc31)[C@H](C(N)=O)[C@H]1C(=O)O[C@H](c3ccccc3)[C@H](c3ccccc3)N1[C@@H]2c1ccccc1OCCO	none (no result: mut p53 react)
Cc1cc2nn(-c3ccc(F)cc3)nc2cc1NC(=O)COc1ccc(Br)cc1	none
COc1ccc(OC(C)C(=O)NCC2CCCO2)cc1 (stereo not given)	none
COc1ccc(NC(=O)NCc2ccc(C(=O)O)cc2)c(OC)c1	ID4 SMM active
Cc1ccc(-c2nc3ccccc3c(=O)n2CCCn2ccnc2)cc1	none
Cc1[nH]c2ccccc2c1C(=O)CSc1nc2ccccc2o1	none
COc1ccc2c(c1)c(=O)oc1c(C)c(OCC(=O)NCC3CCCO3)ccc12 (stereo not given)	mut p53 react 52
COc1ccccc1NC(=O)Cn1cc(C(=O)c2ccccc2F)c2ccccc21	none
CSc1cccc(NC(=O)CSc2nnc(-c3ccc(Br)cc3)o2)c1	none
Cc1noc(C)c1S(=O)(=O)N(C)C[C@@H]1OCc2cnnn2CCCC(=O)N([C@@H](C)CO)C[C@@H]1C	ID4 SMM active
O=C(CSc1ccc(Cl)cc1)Nc1cccc(-c2nnc(-c3ccco3)o2)c1	mut p53 react 122.5
CN(C)CCCCCCNC(=O)[C@@H]1C[C@@H]2C(=O)N3CCC[C@H]3C(=O)N2[C@@H]1c1ccc(O)cc1	ID4 SMM active (no result: mut p53 react)
O=C(Nc1ccccc1)c1ccc(CSc2nnc(-c3ccncc3)n2-c2ccccc2)cc1	none
Cn1c(SCC(=O)c2cccc([N+](=O)[O-])c2)nnc1-c1cc2ccccc2o1	none
Cc1nnc(SCC(=O)c2ccc3c(c2)OCCO3)s1	mut p53 react 89
Cc1ccc(NC(=O)C2CC(=O)n3cnnc3N2)cc1 (stereo not given)	none
COC(=O)c1cn(CC(=O)NCC2CCCO2)c2ccccc12 (stereo not given)	none
COc1cccc(NC(=O)CNC(=O)c2cccs2)c1	mut p53 react 51.0
Cc1ccc(S(=O)(=O)N[C@@H](Cc2ccccc2)C(=O)CCl)cc1	none (no result: ID4 SMM)
O=S(=O)(Nc1ccc(O)c(Sc2nc3ccccc3s2)c1)c1ccccc1	none
O=[N+]([O-])c1ccc(OCCCSc2ncccn2)cc1	mut p53 react 56.7
Cc1ccc(-c2cc(-c3c(C)nn(C)c(=O)c3N)[nH]n2)cc1	mut p53 react 86
COc1cc(NC(=O)COc2cccc(C)c2C)ccc1-c1cc2ccccc2oc1=O	none
CC(=O)c1c(C)nn(CC(O)COc2ccc(C(=O)c3ccc(Cl)cc3)cc2)c1C (stereo not given)	none
OCCCn1c(-c2ccccc2)cn2c3ccccc3nc12	none
Nc1cc(=O)[nH]c(S/C=C/c2ccccc2)n1	none
Cc1ccc(C)c(NC(=O)C(C)N(c2ccc(Cl)cc2)S(C)(=O)=O)c1 (stereo not given)	none
COc1ccc(NC(=S)NCCc2ccccc2OC)c(OC)c1	ID4 SMM active
